Assay results reported in PubChem BioAssay AID504905 (The Scripps Research Institute Molecular Screening Center, 2011).
This is one part of the list. A number with no mark means an inactive call. Cut-off read from the data, not from the text of the source: active = activation above about 17%; inactive = the rest.

Molecular target: 5-hydroxytryptamine receptor 5A (Homo sapiens) (UniProt P47898)
Assay: activation of human 5-HT5A receptor – cell-based, luminescence, counter-screen for OPRM1-OPRD1 heterodimer agonist project (AID 504905);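 note: 0% = vehicle-treated cells and 100% = reference agonist response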
Details: HTR5A agonist counterscreen, at 9.3 µM, stronger effect = higher value

Chain of 5-hydroxytryptamine receptor 5A (Homo sapiens) (P47898 whole entry, looked up): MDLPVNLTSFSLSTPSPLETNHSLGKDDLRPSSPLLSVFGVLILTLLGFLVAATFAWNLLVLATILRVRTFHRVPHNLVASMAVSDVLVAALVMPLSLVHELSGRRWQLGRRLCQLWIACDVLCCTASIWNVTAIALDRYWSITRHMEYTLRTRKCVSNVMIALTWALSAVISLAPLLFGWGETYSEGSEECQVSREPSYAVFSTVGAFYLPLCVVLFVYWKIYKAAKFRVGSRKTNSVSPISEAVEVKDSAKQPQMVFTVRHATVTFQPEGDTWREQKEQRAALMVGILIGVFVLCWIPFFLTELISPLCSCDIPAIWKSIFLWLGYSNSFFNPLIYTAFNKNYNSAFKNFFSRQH

Compound	activation
CCCC(=O)NC(C)C(c1cccs1)N1CCN(c2ccccc2)CC1 (centres undefined)	-1.26%
CN(C)C(CNC(=O)Cc1ccc([N+](=O)[O-])cc1)c1ccccc1 (centres undefined)	1.22%
COc1ccc(C2Nc3ccccc3C(=O)N2c2ccc(F)cc2)cc1Cn1nnc2ccccc21 (centres undefined)	2.9%
N#CC(C(=O)c1ccc(S(=O)(=O)N2CCCCCC2)cc1)c1nc2ccccc2[nH]1 (centres undefined)	5.09%
COCCCNc1nc2c(-c3cccc(C)c3)nnn2c2ccc(Cl)cc12	8.68%
CCC(C(=O)OCC(=O)Nc1ccc(C(=O)Nc2ccc(OC)cc2)cc1)c1ccccc1 (centres undefined)	5.87%
CC(OC(=O)/C=C/c1ccccc1)C(=O)Nc1ccc(C(N)=O)cc1 (centres undefined)	0.16%
Cc1ccc(O)c(NC(=S)NC(=O)COc2ccc(Br)cc2)c1	0.97%
CCNS(=O)(=O)c1ccc(NC(=O)Nc2cccc(OC)c2)cc1	3.27%
Cc1ccc(CNC(=O)CC(NC(=O)c2ccccc2)c2ccccc2)cc1 (centres undefined)	-9.71%
Cc1ccc(S(=O)(=O)N(CC(=O)Nc2cccnc2)c2ccc(Br)cc2)cc1	0.5%
CCOC(=O)c1c(C)[nH]c2c1-c1ccccc1C(=O)C2=O	9.05%
CCOC(=O)C1(CC2CCCCO2)CCN(Cc2nc(-c3cccs3)oc2C)CC1 (centres undefined)	3.31%
COC(=O)c1ccc(C23CC4(C2)[C@H](CN(Cc2cccnc2)[C@@H]4c2ccccc2)C3c2ccc(Cl)nc2)cc1 (some centres undefined)	5.91%
